Assay outcomes as filed in PubChem.
PKM2 act = activators of human pyruvate kinase M2. P14618. purified PKM2, Kinase-Glo ATP luminescence, activation; response scale: 0% is enzyme alone, no compound. Potency, µM (doses to about 57.5 µM), for inactives: at the top dose activation, usual class: activators. 260,000 tested, 0.34% active; note: potency is the fitted concentration of half-maximal effect; % is set by controls: 0 for no effect and ±100 for the full control effect; nearly all actives have a fitted effect of over 55% in size
Target sequence (P14618 whole entry, looked up): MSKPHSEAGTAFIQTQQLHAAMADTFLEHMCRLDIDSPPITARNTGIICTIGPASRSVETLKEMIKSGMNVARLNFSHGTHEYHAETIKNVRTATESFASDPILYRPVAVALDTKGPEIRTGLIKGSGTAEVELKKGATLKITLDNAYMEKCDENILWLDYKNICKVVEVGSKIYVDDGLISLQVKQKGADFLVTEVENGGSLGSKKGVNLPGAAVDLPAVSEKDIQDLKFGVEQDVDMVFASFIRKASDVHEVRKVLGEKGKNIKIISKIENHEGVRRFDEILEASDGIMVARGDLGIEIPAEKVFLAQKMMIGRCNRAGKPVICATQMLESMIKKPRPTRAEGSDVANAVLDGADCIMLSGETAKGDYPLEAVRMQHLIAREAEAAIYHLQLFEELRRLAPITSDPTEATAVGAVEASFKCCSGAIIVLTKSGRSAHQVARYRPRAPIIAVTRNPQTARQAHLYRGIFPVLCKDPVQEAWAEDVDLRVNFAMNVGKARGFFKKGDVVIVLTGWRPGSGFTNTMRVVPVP
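Purified hPK-M2 (>95%) run at intermediate activity with 0.1 mM ADP and 0.5 mM PEP in 50 mM imidazole pH 7.2, KCl, MgCl2; 1 h room temperature. ATP formed read by Kinase-Glo luminescence; normalized to uninhibited and no-enzyme controls.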
TCR activator = activators of T cell receptors. 330,000 tested, under 10 active. primary human leukocytes, anti-CD3, IL-2 HTRF, 48 h. Potency, µM (series often up to 9.22 µM), inactives show top-dose activation of IL-2 secretion, usual class: activators; note: % of control where 0% means no effect
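IL-2 release read by HTRF sandwich (Eu cryptate donor, d2 acceptor, 665 nm emission) after 48 hr exposure of primary human leukocytes to compound together with anti-CD3 beads in the absence of co-stimulatory signals.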
uPA surface inh = blocks generation of uPA at the cell surface; cell surface uPA generation assay, qHTS; Potency, µM (highest dose often 38.3 µM), without a hit: at the highest dose activity change, negative = inhibition, most hits filed as inhibitors; 330,000 tested, 0.31% active; AID 540303; active = well fitted inhibition curve with a large enough effect; inconclusive = small, poorly fitted or top-dose-only effect; inactive = no such curve, though single readings can be large or run the other way; tested in mouse RAW 264.7 cells; note: potency is the fitted concentration of half-maximal effect; % is set by controls: 0 for no effect and ±100 for the full control effect; nearly all actives have a fitted effect of over 55% in size
TSHR antag = blocks TSH signaling through the human TSH receptor | TSHR-expressing cells, TSH-stimulated cAMP HTRF, 2 h; hits give low values | activity change, negative = inhibition, % at 11.5 µM | 330,000 tested, 0.2% active;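 active = activity change below a set negative limit, meaning inhibition stronger than a set level, cut at about -70% in these data; inconclusive = activity change between two set negative limits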; note: % is set by controls: 0 for no effect and ±100 for the full control effect
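Cell-based HTRF cAMP assay; TSHR cells + compound, TSH EC80 (4nM final), 2 h, 37 deg C. Lysis with anti-cAMP cryptate and cAMP-d2, 30 min RT, read 665/620 nm.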
The depositor's hits bear a star; ? = inconclusive; / = not tested or not shown; [ ] = remark or other dose. The list is not random: actives were taken first. Their share in the collection is about 0.75%. Unless noted, calls come from the whole dose curve; as a rule, active = well fitted curve in the direction sought with a large enough effect; inconclusive = small, poorly fitted or top-dose-only effect, or another doubt; inactive = no such curve, though single readings can be large; an effect the other way counts as inactive or inconclusive.

SMILES	PKM2 act	TCR activator	uPA surface inh	TSHR antag
CC1Sc2ccc(C(=O)NCc3ccccn3)cc2NC1=O (stereo not drawn)	/	3%	3.2µM*	-2
CC(=O)N[C@@H](C)C(=O)OC(C)C(=O)Nc1cccc([N+](=O)[O-])c1 (stereo partly drawn)	2%	-42%	-2%	3
COc1ccc(/C=C/CN2CCC(n3nccc3NC(=O)C3CC3)CC2)cc1	-4%	-3%	-20%	-12
Cc1ccc([C@@H]2CC=C(C(=O)O)[C@H](c3cccc(F)c3)N2S(=O)(=O)c2ccccc2C)cc1	/	3%	-15%	-4
CCN1/C(=C/c2ccc3cc(C)ccc3[n+]2CC)Sc2cc(C)ccc21	-13%	12%	1µM*	-35
CC(C)CCNc1ncnc2c1nnn2Cc1ccccc1	0%	3%	0%	1
Cc1ccc(C)c(OCC(=O)N(Cc2ccccc2)c2c(N)n(Cc3ccccc3)c(=O)[nH]c2=O)c1	/	5%	2%	/
c1ccc(CCNc2c3c(nc4ncnn24)CCC3)cc1	25µM*	/	-10%	0
O=C1CCN(Cc2ccc([N+](=O)[O-])cc2)CCN1[C@H](CO)c1ccccc1	1%	-2%	-1%	35
COc1ccccc1NS(=O)(=O)c1cc(C(=O)N2CCN(C/C=C/c3ccccc3)CC2)ccc1C	14%	-5%	4µM*	3
N#C/C(=C(/O)c1ccc(Br)s1)c1nc2ccccc2[nH]1	4%	-16%	3.5µM*	27
CCC(=O)NC(c1cccs1)c1cc(Cl)c2cccnc2c1O (stereo not drawn)	0%	0%	7.1µM*	-9
Cc1ccc(S(=O)(=O)c2ncccc2[N+](=O)[O-])cc1	/	4%	4µM*	2
CCc1ccc(/C=C/c2c([N+](=O)[O-])c(=O)n(C)c(=O)n2C)cc1	/	-3%	6.3µM*	4
CC(C)(C)C(=O)NC(=S)NNC(=O)c1ccncc1	2%	6%	-1%	4
COc1ccc(-c2nc(Cn3c(SCc4ccc(C)cc4)nc4ccncc43)c(C)o2)cc1OC	0%	-2%	8.9µM*	-12
COCCNC(=O)c1ccc2c3n(nc2c1)-c1ccc(Cl)cc1CO3	-8%	1%	10µM*	2
Cc1ccc2nc(C)c(C(=O)NN=C3CCCCCC3)n2c1	4%	2%	4.5µM*	14
CC(C)c1cccc2cc3c(nc12)-c1cccc(=O)n1C3	2%	/	/	/
CN(C)CCNC(=O)C1CCN(S(=O)(=O)c2ccc3ccccc3c2)CC1	0%	-1%	-1%	43
Nc1ccc2nc(SCc3cccc(F)c3)sc2c1	-13%	-3%	-10%	-7
O=C(NCC1CC1)c1ccc2c3n(nc2c1)-c1ccc(Cl)cc1CO3	/	2%	?	/
CCOc1ccc(/C=C/c2c([N+](=O)[O-])c(=O)n(C)c(=O)n2C)cc1	-1%	0%	-19%	-3
CC1=[N+](C)c2ccc3ccccc3c2C1(C)C	-7%	-6%[46.1 µM]	2.2µM*	4
CC(C)(C)OC(=O)C[C@H]1C/C=C\C[C@H](CC(=O)NCCO)C(=O)N2CCC[C@@H]2COC1=O	/	3%	2%	-8
SMILES	PKM2 act	TCR activator	uPA surface inh	TSHR antag
Cc1cccc(NC(=O)c2onc3c2CCCC3)n1	-92%	-3%[46.1 µM]	4µM*	8
CCc1ccccc1NC(=O)CN1CCN(CC(=O)Nc2ccc(-c3ccccc3)cc2)CC1	/	3%	-1%	9
O=C(c1cccc(S(=O)(=O)Nc2ccccc2Cl)c1)N1CCN(c2ccccc2O)CC1	/	-9%	-8%	-7
COc1cc2c(cc1OC)CN(S(=O)(=O)c1ccc3c(c1)OCCO3)CC2	8.9µM*	1%	-6%	10
Cc1nc(SCC(=O)NCC2CCCO2)c2cc(-c3ccccc3)sc2n1 (stereo not drawn)	/	1%	8.9µM*	-39
Cn1c(OCc2cccnc2)nc2c1c(=O)n(Cc1ccc(Br)cc1)c(=O)n2C	20µM*	-1%	1%	-15
COc1ccc(Cn2nnnc2C(C(C)C)N2CCN(c3ccccc3OC)CC2)cc1 (stereo not drawn)	1%	10%	-7%	-86*
O=[N+]([O-])c1cccc(S(=O)(=O)NCc2ccncc2)c1	-1%	-6%	0%	-15
N#C/C(=C/C1=C(N2CCOCC2)C(=C/c2ccc(Cl)cc2Cl)/CC1)C(=O)Nc1ccccc1F	/	-6%	3%	/
CC(=O)Nc1ccccc1C(=O)C(=O)Nc1cccc(C(=O)N2CC(C)CC(C)C2)c1 (stereo not drawn)	/	6%	-11%	-5
CCO[C@H]1OC(C(=O)O)=C[C@@H](c2ccccc2)[C@@H]1CCCO	/	6%	6%	/
Cc1ccc(NS(=O)(=O)c2ccc3c(c2)n(C)c(=O)n3C)cc1C	1.6µM*	3%	?	18
COc1ccccc1NC(=O)c1nc(S(=O)(=O)Cc2ccccc2)ncc1Cl	/	1%	-5%	-78*
CCOc1ccc(NC(=O)c2cnccn2)cc1	-14%	1%[46.1 µM]	-18%	6
CCN1C(=O)C(=O)N(CC(=O)Nc2ccccc2Oc2ccccc2)C1=O	1%	9%	/	4
O=C(N/N=C/c1cccc2ccccc12)c1ccncc1	1%	-9%	4%	-22
CC(=O)OCCNc1cc(Sc2nc3ccccc3[nH]2)c2nonc2c1[N+](=O)[O-]	-4%	-2%[46.1 µM]	0%	-88*
COc1ccc(C(=O)Nc2ccc3ccccc3c2)cc1	-13%	/	5µM*	12
COc1ccccc1-c1cc(C(=O)NCc2cccs2)no1	5%	0%	3%	13
CC(=O)C(Cc1cccc(F)c1)(Cc1cccc(F)c1)C(C)=O	-2%	-6%	?	-10
C/C(N)=C(/C#N)C(=O)CSc1ccc2c(c1)OCCO2	14µM*	-1%	-2%	2
C(=N\Nc1nc2ccccc2[nH]1)/c1ccc2c(c1)OCCO2	2%	-4%	?	-4
CC1CCc2c(sc(NC(=O)C3=COCCO3)c2C(N)=O)C1 (stereo not drawn)	/	4%	7.9µM*	/
O=C1OC2(c3ccccc31)c1cc(I)c(O)c(I)c1Oc1c2cc(I)c(O)c1I	/	/	/	-114*
COCCOC(=O)c1[nH]c2c(c1C)C(=O)CC(c1ccco1)C2 (stereo not drawn)	?	-5%	1µM*	-1
SMILES	PKM2 act	TCR activator	uPA surface inh	TSHR antag
O=[N+]([O-])c1ccc(NC(=S)NCCc2ccccc2)cc1	0%	2%[46.1 µM]	-8%	?
Cc1ccc(N2C(=O)CC(Sc3nc(C)cc(C)n3)C2=O)cc1 (stereo not drawn)	1%	/	5µM*	-2
O=C(Nc1ccc2c(c1)OCCO2)c1cccc(Br)c1	-8%[11.5 µM]	0%	-6%	-1
Cn1c(SCc2cccnc2)nc2c(c1=O)SCC2	28µM*	/	1%	14
COc1ccc(N2CCN(C(=O)Nc3ccccc3C)CC2)cc1	9%	3%	-9%	0
Cc1ccc(-c2csc(Nc3ccc(S(N)(=O)=O)cc3)n2)o1	10µM*	-4%	2%	0
C[C@H](NC(=O)c1nc[nH]c1C(=O)NCCCCCN)C(=O)OCc1ccccc1	/	-8%	8%	0
NS(=O)(=O)c1ccc(NC(=O)COC(=O)c2ccc([N+](=O)[O-])s2)cc1	1%	-2%	0%	-9
CC[C@@]1(C(=O)OC)N[C@H](CN(C)S(=O)(=O)c2ccc(C(C)(C)C)cc2)[C@@H]2C(=O)N(C)C(=O)[C@@H]21	/	-2%	18%	-16
